Test results reported in PubChem BioAssay (Tox21).
Active and inactive are the calls of the source. Entries that show only a call come without a potency. Unless noted, calls follow the shape of the dose curve; as a rule, active = well fitted curve in the direction sought with a large enough effect in the repeat runs; inconclusive = weak or mixed curves; inactive = no such curve, though single readings can be large; an effect the other way counts as inactive or inconclusive.

Tests used:
[1] = qHTS assay to identify small molecule antagonists of the thyroid receptor (TR) signaling pathway - cell viability counter screen (AID 743064); also: nearly all actives have a fitted effect of over 50% in size; also: potency is read from the fitted curve at half-maximal effect
Summary of the method: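 Rat GH3 pituitary tumor cells stably expressing two TR response elements driving luciferase were plated, rested 4 h, then dosed with library compounds and T3 (1 nM final). After 23.5 h at 37 °C, CellTiter-Fluor was added for 30 min and fluorescence recorded.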

[2] = qHTS assay to identify small molecule antagonists of the thyroid receptor (TR) signaling pathway (AID 743065); also: nearly all actives have a fitted effect of over 55% in size; also: potency is read from the fitted curve at half-maximal effect
Summary of the method: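 Antagonism measured as loss of luciferase signal in GH3 cells stably carrying a TRE-luciferase reporter, co-treated with compound and T3 (1 nM final) for 23.5 h at 37 C. Viability was read in the same well by CellTiter-Fluor.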

[3] = system: thyroid hormone receptor (rat, GH3 cells); test: qHTS assay to identify small molecule agonists of the thyroid receptor (TR) signaling pathway (AID 743066; calls by dose curve)
[4] = molecular target: Estrogen receptor (Homo sapiens) (UniProt P03372); test: qHTS assay to identify small molecule antagonists of the estrogen receptor alpha (ER-alpha) signaling pathway (AID 743069; active = well fitted curve in the direction sought with a large enough effect in the signal ratio in the repeat runs, not every such curve was filed as active; inconclusive = weak or mixed curves, or effect the other way; inactive = no such curve, though single readings can be large or run the other way; the % refers to the signal ratio; also: potency is read from the fitted curve at half-maximal effect)
Estrogen receptor (Homo sapiens), sequence (P03372 whole entry, looked up): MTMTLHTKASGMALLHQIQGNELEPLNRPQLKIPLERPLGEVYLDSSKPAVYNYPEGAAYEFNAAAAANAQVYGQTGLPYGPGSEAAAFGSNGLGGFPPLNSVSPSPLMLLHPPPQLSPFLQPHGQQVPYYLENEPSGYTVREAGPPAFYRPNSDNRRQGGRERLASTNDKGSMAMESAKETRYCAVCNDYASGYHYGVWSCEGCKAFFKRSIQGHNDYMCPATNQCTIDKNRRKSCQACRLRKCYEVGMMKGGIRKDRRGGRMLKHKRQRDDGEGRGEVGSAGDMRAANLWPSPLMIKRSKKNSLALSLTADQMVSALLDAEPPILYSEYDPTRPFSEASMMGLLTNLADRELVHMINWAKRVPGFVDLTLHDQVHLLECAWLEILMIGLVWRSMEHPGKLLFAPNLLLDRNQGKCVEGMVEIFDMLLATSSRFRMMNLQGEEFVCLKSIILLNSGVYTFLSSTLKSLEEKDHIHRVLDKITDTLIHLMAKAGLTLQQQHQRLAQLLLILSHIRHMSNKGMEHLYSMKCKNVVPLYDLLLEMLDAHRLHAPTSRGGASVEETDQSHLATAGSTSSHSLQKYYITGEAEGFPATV
Summary of the method: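 ER-alpha-UAS-bla GripTite HEK293 line; 2% charcoal-stripped FBS overnight; plated, 4 hr 37C/5% CO2; cpd in DMSO + 17beta-estradiol, 18 hr 37C; LiveBLAzer B/G FRET substrate 2 hr RT; fluorescence intensity.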

[5] = qHTS assay to identify small molecule antagonists of the estrogen receptor alpha (ER-alpha) signaling pathway - cell viability counter screen (AID 743074; calls by dose curve;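 also: HEK293 cells carrying ER-alpha-UAS-bla reporter stimulated with 17beta-estradiol; nearly all actives have a fitted effect of over 45% in size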)
[6] = molecular target: Estrogen receptor (Homo sapiens) (UniProt P03372); test: qHTS assay to identify small molecule agonists of the estrogen receptor alpha (ER-alpha) signaling pathway (AID 743075; calls by dose curve;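 also: HEK293 GripTite cells with ER-alpha and UAS-driven beta-lactamase reporter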; also: potency is read from the fitted curve at half-maximal effect)
[7] = molecular target: Estrogen receptor (Homo sapiens) (UniProt P03372); test: qHTS assay to identify small molecule agonists of the estrogen receptor alpha (ER-alpha) signaling pathway using the BG1 cell line (AID 743079); settings: BG1Luc4E2 cells, ERE-luciferase agonist, 22 h; activation: at 70.3 µM (top of the series); also: nearly all actives have a fitted effect of over 20% in size; also: potency is read from the fitted curve at half-maximal effect
[8] = qHTS assay to identify small molecule antagonists of the estrogen receptor alpha (ER-alpha) signaling pathway using the BG1 cell line (AID 743080; calls by dose curve;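 also: BG1 cells stimulated with 17beta-estradiol alongside compound; nearly all actives have a fitted effect of over 25% in size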; also: potency is read from the fitted curve at half-maximal effect)
Summary of the method: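 Endogenous full-length ER-alpha in BG1-Luc-4E2 cells drives a stably integrated 4×ERE luciferase gene; compounds were tested against 17beta-estradiol over 21.5 h, with luminescence and multiplexed viability fluorescence recorded.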

[9] = qHTS assay to identify small molecule antagonists of the estrogen receptor alpha (ER-alpha) signaling pathway using the BG1 cell line - cell viability counter screen (AID 743081);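 also: compound given together with 17beta-estradiol as the ER stimulus; nearly all actives have a fitted effect of over 45% in size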; also: potency is read from the fitted curve at half-maximal effect
Aromatase (Homo sapiens) = Aromatase (Homo sapiens) (UniProt P11511); test: qHTS assay to identify aromatase inhibitors (AID 743083); also: nearly all actives have a fitted effect of over 55% in size; also: potency is read from the fitted curve at half-maximal effect
Aromatase (Homo sapiens), sequence (P11511 whole entry, looked up): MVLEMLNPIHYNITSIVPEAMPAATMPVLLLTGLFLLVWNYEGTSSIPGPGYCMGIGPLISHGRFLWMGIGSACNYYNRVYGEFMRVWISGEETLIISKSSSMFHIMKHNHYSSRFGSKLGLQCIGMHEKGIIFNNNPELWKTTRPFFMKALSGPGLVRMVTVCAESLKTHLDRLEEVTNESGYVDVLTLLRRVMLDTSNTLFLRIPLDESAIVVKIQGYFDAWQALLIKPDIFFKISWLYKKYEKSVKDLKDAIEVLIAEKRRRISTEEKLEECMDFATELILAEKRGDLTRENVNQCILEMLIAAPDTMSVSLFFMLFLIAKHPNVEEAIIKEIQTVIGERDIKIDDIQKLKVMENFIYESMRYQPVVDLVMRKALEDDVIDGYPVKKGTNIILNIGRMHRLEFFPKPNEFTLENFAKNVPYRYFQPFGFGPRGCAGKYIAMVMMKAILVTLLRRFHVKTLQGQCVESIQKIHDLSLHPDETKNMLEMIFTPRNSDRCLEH

[10] = qHTS assay to identify aromatase inhibitors - cell viability counter screen (AID 743084);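 also: cells stimulated with testosterone during compound exposure; nearly all actives have a fitted effect of over 55% in size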; also: potency is read from the fitted curve at half-maximal effect
[11] = molecular target: Aryl hydrocarbon receptor (Homo sapiens) (UniProt P35869); test: qHTS assay to identify small molecule that activate the aryl hydrocarbon receptor (AhR) signaling pathway (AID 743085); also: nearly all actives have a fitted effect of over 15% in size; also: potency is read from the fitted curve at half-maximal effect;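 as to activation: HG2L7.5c1 human HepG2 liver cells with stably integrated DRE-driven firefly reporter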
Aryl hydrocarbon receptor (Homo sapiens), sequence (P35869 whole entry, looked up): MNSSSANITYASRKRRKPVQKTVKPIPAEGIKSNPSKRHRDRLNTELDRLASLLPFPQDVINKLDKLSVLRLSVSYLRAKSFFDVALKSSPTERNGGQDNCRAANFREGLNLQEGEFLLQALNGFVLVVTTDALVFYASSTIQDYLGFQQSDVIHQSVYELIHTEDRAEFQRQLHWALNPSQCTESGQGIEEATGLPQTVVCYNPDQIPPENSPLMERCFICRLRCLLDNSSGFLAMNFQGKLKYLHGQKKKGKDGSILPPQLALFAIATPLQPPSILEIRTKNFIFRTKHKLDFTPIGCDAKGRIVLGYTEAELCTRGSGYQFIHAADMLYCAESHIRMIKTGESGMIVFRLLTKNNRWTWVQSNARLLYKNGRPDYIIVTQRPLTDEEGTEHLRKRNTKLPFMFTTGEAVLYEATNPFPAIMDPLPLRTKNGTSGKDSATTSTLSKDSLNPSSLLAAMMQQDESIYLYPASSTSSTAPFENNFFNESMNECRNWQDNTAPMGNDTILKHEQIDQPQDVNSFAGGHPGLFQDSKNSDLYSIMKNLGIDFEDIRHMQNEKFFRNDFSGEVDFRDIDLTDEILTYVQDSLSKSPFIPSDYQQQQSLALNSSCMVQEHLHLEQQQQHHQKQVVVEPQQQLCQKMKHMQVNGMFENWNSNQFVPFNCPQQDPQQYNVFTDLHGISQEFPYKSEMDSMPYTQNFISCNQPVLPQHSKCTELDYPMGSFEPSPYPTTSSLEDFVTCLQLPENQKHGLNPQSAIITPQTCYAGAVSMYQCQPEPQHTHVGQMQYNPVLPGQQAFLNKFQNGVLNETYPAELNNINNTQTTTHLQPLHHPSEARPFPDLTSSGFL
Summary of the method: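 Compounds were tested in HepG2 hepatocellular carcinoma cells harbouring a stably integrated luciferase gene under control of 20 DREs. Increased reporter signal after 24 h treatment at 37C was taken as AhR activation.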

[12] = molecular target: Peroxisome proliferator-activated receptor gamma (Homo sapiens) (UniProt P37231); test: qHTS assay to identify small molecule agonists of the peroxisome proliferator-activated receptor gamma (PPARg) signaling pathway (AID 743094; active = well fitted activation curve with a large enough effect in the signal ratio in the repeat runs, not every such curve was filed as active; inconclusive = weak or mixed curves, or effect the other way; inactive = no such curve, though single readings can be large or run the other way; the % refers to the signal ratio)
Peroxisome proliferator-activated receptor gamma (Homo sapiens), sequence (P37231 whole entry, looked up): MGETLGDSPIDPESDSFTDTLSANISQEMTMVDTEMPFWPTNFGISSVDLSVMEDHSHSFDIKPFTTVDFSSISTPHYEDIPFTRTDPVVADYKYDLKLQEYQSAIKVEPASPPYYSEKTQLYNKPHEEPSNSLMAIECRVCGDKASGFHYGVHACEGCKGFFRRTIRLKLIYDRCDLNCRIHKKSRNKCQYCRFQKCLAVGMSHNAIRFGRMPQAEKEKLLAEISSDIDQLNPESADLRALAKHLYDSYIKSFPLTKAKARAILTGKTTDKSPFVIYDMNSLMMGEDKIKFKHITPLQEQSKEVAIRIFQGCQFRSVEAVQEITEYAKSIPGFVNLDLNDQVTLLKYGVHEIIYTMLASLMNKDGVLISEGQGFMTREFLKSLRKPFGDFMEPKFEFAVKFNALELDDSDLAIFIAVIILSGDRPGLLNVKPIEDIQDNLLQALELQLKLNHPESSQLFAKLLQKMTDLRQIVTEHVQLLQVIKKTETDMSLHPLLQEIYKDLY
Summary of the method: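 Quantitative HTS agonist mode: stable HEK293H line with UAS-beta-lactamase reporter under PPARg control, 17 h compound exposure at 37C, fluorescence after 1 h FRET substrate loading at room temperature.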

[13] = qHTS assay to identify small molecule antagonists of the peroxisome proliferator-activated receptor gamma (PPARg) signaling pathway - cell viability counter screen (AID 743194); also: nearly all actives have a fitted effect of over 55% in size
Summary of the method: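 Viability was measured as CellTiter-Glo luminescence in GeneBLAzer PPARg UAS-bla HEK293H cells. These cells had been exposed 17 h at 37 C to compounds together with rosiglitazone at 50 nM final, with the beta-lactamase readout taken in the same wells.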

[14] = qHTS assay for small molecule activators of the heat shock response signaling pathway - cell viability counter screen (AID 743209); also: nearly all actives have a fitted effect of over 50% in size
Summary of the method: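 First, HSE-bla HeLa cells were seeded at 1500 cells/well and kept overnight at 37 C. Next, compounds were pinned in and incubated 5 h. After the FRET substrate step, CellTiter-Glo was added and luminescence read 30 min later.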

[15] = qHTS assay for small molecule activators of the heat shock response signaling pathway (AID 743210; active = well fitted activation curve with a large enough effect in the signal ratio in the repeat runs, with a control signal flat, not every such curve was filed as active; inconclusive = weak or mixed curves; the % refers to the signal ratio;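 also: HeLa cells with beta-lactamase reporter driven by heat shock elements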)
Summary of the method: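 HeLa HSE-bla cells, overnight plating; cpd in DMSO 5 h, 37 C; LiveBLAzer B/G FRET substrate 2.5 h RT; fluorescence intensity read.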

[16] = qHTS assay to identify small molecule that activate the aryl hydrocarbon receptor (AhR) signaling pathway - cell viability counter screen (AID 743086); also: nearly all actives have a fitted effect of over 45% in size; also: potency is read from the fitted curve at half-maximal effect
Summary of the method: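 Cytotoxicity counter screen: CellTiter-Fluor signal (30 min, 37 C) in 4000 HepG2 cells/well carrying the DRE-luciferase reporter, following 24 h compound exposure at 37 C.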

[17] = molecular target: Peroxisome proliferator-activated receptor gamma (Homo sapiens) (UniProt P37231); test: qHTS assay to identify small molecule antagonists of the peroxisome proliferator-activated receptor gamma (PPARg) signaling pathway (AID 743191; calls by dose curve; also: nearly all actives have a fitted effect of over 30% in size; also: potency is read from the fitted curve at half-maximal effect)
Summary of the method: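 Beta-lactamase reporter under UAS control in HEK293H PPARg-bla cells; compound treatment 17 h at 37C. Read-out: fluorescence intensity after 1 h room-temperature incubation with LiveBLAzer B/G FRET substrate.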

[18] = qHTS assay for small molecule agonists of the antioxidant response element (ARE) signaling pathway - cell viability counter screen (AID 743203; calls by dose curve; also: nearly all actives have a fitted effect of over 55% in size)
Summary of the method: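 Seeded at 2,000 cells/well, ARE-bla HepG2 cells were incubated 5 hrs before compound addition. After 16 hrs of treatment at 37C with 5% CO2, CellTiter-Glo reagent was added and luminescence read 30 min later.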

[19] = qHTS assay for small molecule agonists of the antioxidant response element (ARE) signaling pathway (AID 743202; active = well fitted activation curve with a large enough effect in the signal ratio in the repeat runs, not every such curve was filed as active; inconclusive = weak or mixed curves, or effect the other way; inactive = no such curve, though single readings can be large or run the other way; the % refers to the signal ratio; also: potency is read from the fitted curve at half-maximal effect)
Summary of the method: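 Quantitative high-throughput format in HepG2 cells bearing an integrated ARE-beta-lactamase reporter. Compound exposure lasted 16 h at 37 C, and fluorescence was read 2 h after adding LiveBLAzer B/G substrate at room temperature.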

SMILES	Potency [1]	Potency [2]	outcome [3]	Potency [4]	Potency [5]	Potency [6]	Potency [7]	Potency [8]	Potency [9]	Potency (Aromatase (Homo sapiens))	Potency [10]	Potency [11]	Potency [12]	Potency [13]	Potency [14]	Potency [15]	Potency [16]	Potency [17]	Potency [18]	Potency [19]
C=C(C)CCCC(C)CCO (stereo unspecified)	inactive	inactive	inactive	inactive	inactive	inactive	inactive	inactive	inactive	inactive	inactive	inactive	inactive	inactive	inactive	inactive	–	–	–	–
C=CC(C)(CCC=C(C)C)OC(=O)CC(C)C (stereo unspecified)	inactive	inactive	inactive	inactive	inactive	inactive	inactive	inactive	inactive	inactive	inactive	inactive	inactive	inactive	inactive	inactive	inactive	inactive	inactive	–
O=c1[nH]c2ccc(Cl)cc2o1	inactive	inactive	inactive	inactive	inactive	inactive	inactive	inactive	inactive	inactive	inactive	inactive	–	inactive	inactive	inactive	inactive	–	inactive	–
Cc1ccc(CO)cc1	inactive	inactive	inactive	inactive	inactive	inactive	inactive	inactive	inactive	inactive	inactive	inactive	inactive	inactive	inactive	–	inactive	inactive	inactive	–
C=C(C)C(=O)OCCCCCCCCCCCCC	inactive	inactive	inactive	inactive	inactive	inactive	inactive	inactive	inactive	inactive	inactive	inactive	inactive	inactive	inactive	inactive	inactive	inactive	inactive	inactive
N#CCc1ccc(Cl)cc1Cl	inactive	inactive	inactive	inactive	inactive	inactive	inactive	inactive	inactive	inactive	inactive	inactive	inactive	inactive	inactive	inactive	inactive	inactive	inactive	inactive
CC(C)(C)C(=O)C(=O)O	inactive	inactive	inactive	inactive	inactive	inactive	inactive	inactive	inactive	inactive	inactive	inactive	inactive	inactive	inactive	inactive	–	inactive	inactive	–
Cc1ccc(C(C)(C)O)cc1	inactive	inactive	inactive	inactive	inactive	inactive	inactive	inactive	inactive	inactive	inactive	inactive	inactive	inactive	inactive	inactive	inactive	inactive	inactive	inactive
CCC(C)COC(C)=O (stereo unspecified)	inactive	inactive	inactive	inactive	inactive	inactive	inactive	inactive	inactive	inactive	inactive	–	–	inactive	–	–	–	–	inactive	inactive
CC(CO)CO	inactive	inactive	inactive	inactive	inactive	inactive	inactive	inactive	inactive	inactive	inactive	inactive	–	–	inactive	inactive	–	–	inactive	inactive
Oc1cc2c(cc1O)[C@H]1c3ccc(O)c(O)c3OC[C@@]1(O)C2	61.9 µM (active)	49.2 µM (active)	inactive	inactive	inactive	inactive	–	–	49.2 µM (active)	24.6 µM (active)	24.6 µM (active)	–	inactive	–	inactive	–	27.6 µM (active)	–	inactive	–
CC1(C)[C@@H](OC(=O)CCC(=O)O)CC[C@]2(C)[C@H]3C(=O)C=C4[C@@H]5C[C@@](C)(C(=O)O)CC[C@]5(C)CC[C@@]4(C)[C@]3(C)CC[C@@H]12	inactive	inactive	inactive	–	inactive	–	–	–	inactive	inactive	inactive	inactive	inactive	inactive	–	–	inactive	–	inactive	26.6 µM (active)
c1ccc(C[n+]2cccc3ccccc32)cc1	inactive	inactive	inactive	49 µM [inconclusive] (active)	inactive	inactive	–	61.1 µM (active)	–	inactive	inactive	–	inactive	–	inactive	inactive	inactive	inactive	inactive	–
CC(C)(O)c1ccc(CNC(=O)c2cccnc2Oc2ccc3nonc3c2)cc1	inactive	inactive	inactive	–	inactive	inactive	–	inactive	inactive	inactive	inactive	inactive	–	inactive	inactive	inactive	inactive	–	inactive	–
O=C1NC(=O)c2cc([N+](=O)[O-])ccc21	inactive	inactive	inactive	inactive	inactive	inactive	inactive	inactive	inactive	inactive	–	inactive	inactive	inactive	inactive	inactive	inactive	–	inactive	–
CC(C)=CCC1C(=O)N(c2ccccc2)N(c2ccccc2)C1=O	inactive	21.1 µM (active)	inactive	–	inactive	inactive	–	–	inactive	inactive	inactive	inactive	–	inactive	inactive	–	inactive	4.22 µM (active)	inactive	1.88 µM (active)
O=C(/C=C/c1ccccc1)OCCc1ccccc1	inactive	inactive	inactive	–	inactive	inactive	4.86 µM (active)	–	inactive	inactive	inactive	inactive	inactive	inactive	inactive	inactive	inactive	inactive	inactive	–

SMILES	Potency [1]	Potency [2]	outcome [3]	Potency [4]	Potency [5]	Potency [6]	Potency [7]	Potency [8]	Potency [9]	Potency (Aromatase (Homo sapiens))	Potency [10]	Potency [11]	Potency [12]	Potency [13]	Potency [14]	Potency [15]	Potency [16]	Potency [17]	Potency [18]	Potency [19]
CC/C=C1/OC(=O)c2ccccc21	inactive	inactive	inactive	–	inactive	–	–	–	inactive	inactive	inactive	inactive	inactive	inactive	inactive	inactive	inactive	–	inactive	inactive
CC1CC(C)C(=O)C1=O (stereo unspecified)	inactive	inactive	inactive	–	inactive	–	–	–	inactive	inactive	inactive	inactive	inactive	inactive	inactive	–	inactive	inactive	inactive	inactive
C(=C\c1ccccc1)/c1ccccc1	inactive	inactive	inactive	inactive	inactive	inactive	60.6 µM (active)	–	inactive	inactive	inactive	76.3 µM (active)	inactive	–	inactive	inactive	inactive	inactive	inactive	–
CCOC(=O)C1=C(C)NC(C)=C(C(=O)OC)C1c1cccc(Cl)c1Cl (stereo unspecified)	18.8 µM (active)	18.8 µM (active)	inactive	–	inactive	10.7 µM [activator] (active)	inactive	inactive	inactive	inactive	inactive	1.88 µM (active)	–	inactive	inactive	–	–	inactive	–	–
CO/N=C(/C(=O)N[C@@H]1C(=O)N2C(C(=O)O)=C(COC(N)=O)CS[C@H]12)c1ccco1	inactive	inactive	inactive	–	inactive	–	–	–	inactive	inactive	inactive	inactive	inactive	inactive	inactive	–	inactive	–	inactive	–
CCCCCCCCCI	inactive	inactive	inactive	inactive	inactive	–	–	inactive	inactive	inactive	inactive	inactive	inactive	inactive	inactive	inactive	inactive	inactive	inactive	inactive
O=C(Cn1ccnc1[N+](=O)[O-])NCCO	inactive	inactive	inactive	inactive	–	inactive	inactive	inactive	inactive	inactive	inactive	inactive	inactive	inactive	inactive	inactive	–	inactive	inactive	inactive
CCCC(=O)C(=O)O	inactive	inactive	inactive	inactive	inactive	inactive	inactive	inactive	inactive	inactive	–	inactive	–	inactive	inactive	inactive	inactive	–	inactive	–
CCCCN1CCCC1C(=O)Nc1c(C)cc(C)cc1C (stereo unspecified)	inactive	inactive	inactive	–	inactive	inactive	inactive	inactive	inactive	inactive	inactive	–	–	inactive	inactive	–	inactive	–	inactive	inactive
CC=C(Cl)Cl	inactive	inactive	inactive	inactive	inactive	–	inactive	inactive	inactive	inactive	inactive	inactive	inactive	inactive	inactive	inactive	inactive	inactive	inactive	inactive
Cc1ccccc1N=C(N)Nc1ccccc1C	inactive	inactive	inactive	inactive	inactive	inactive	inactive	inactive	–	inactive	inactive	inactive	inactive	inactive	inactive	inactive	–	inactive	inactive	inactive
O=C=Nc1cccc(C(F)(F)F)c1	60.7 µM (active)	54.1 µM (active)	inactive	–	inactive	inactive	inactive	inactive	inactive	–	inactive	–	inactive	–	inactive	inactive	inactive	–	inactive	–
CC(=O)Oc1ccc([N+](=O)[O-])cc1CCl	30.6 µM (active)	inactive	inactive	–	inactive	inactive	inactive	–	61.1 µM (active)	inactive	27.3 µM (active)	inactive	inactive	inactive	inactive	inactive	–	–	–	–
CN1C(C(=O)Nc2ccccn2)=C(O)c2sccc2S1(=O)=O	inactive	inactive	inactive	inactive	inactive	inactive	inactive	inactive	–	inactive	inactive	inactive	inactive	inactive	inactive	–	–	inactive	inactive	inactive
CC1=C(CC=O)C(C)(C)CCC1	inactive	inactive	inactive	–	inactive	–	–	–	inactive	inactive	inactive	inactive	inactive	inactive	inactive	–	inactive	–	inactive	inactive
CC(CCC(=O)O)C(=O)O (stereo unspecified)	inactive	inactive	inactive	–	inactive	–	–	–	inactive	inactive	inactive	inactive	inactive	inactive	inactive	inactive	inactive	inactive	inactive	–
NC(=O)c1ccncc1	inactive	inactive	inactive	–	inactive	–	–	–	inactive	inactive	inactive	inactive	inactive	inactive	inactive	inactive	inactive	inactive	inactive	inactive
